Data taken from ChEMBL document CHEMBL1961873, “Compounds: GSK PKIS; Assays: Nanosyn kinase panel” (2012).

Columns and labels:
[1] = biological target: Mitogen-activated protein kinase 3 (Homo sapiens) (UniProt P27361); details: at 1 µM;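 note: values are mean percent inhibition of MAPK3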
[2] = biological target: SRSF protein kinase 3 (Homo sapiens) (UniProt Q9UPE1); details: at 0.1 µM
[3] = biological target: SRSF protein kinase 3 (Homo sapiens) (UniProt Q9UPE1); details: at 1 µM
[4] = biological target: SRSF protein kinase 1 (Homo sapiens) (UniProt Q96SB4); details: at 0.1 µM
[5] = biological target: SRSF protein kinase 1 (Homo sapiens) (UniProt Q96SB4); details: at 1 µM
[6] = biological target: Phosphatidylinositol 4,5-bisphosphate 3-kinase catalytic subunit alpha isoform (Homo sapiens) (UniProt P42336); details: at 0.1 µM
[7] = biological target: Phosphatidylinositol 4,5-bisphosphate 3-kinase catalytic subunit alpha isoform (Homo sapiens) (UniProt P42336); details: at 1 µM
[8] = biological target: T1, Phosphatidylinositol 4,5-bisphosphate 3-kinase catalytic subunit delta isoform (Homo sapiens) (UniProt O00329); details: at 0.1 µM
T1 sequence (whole entry): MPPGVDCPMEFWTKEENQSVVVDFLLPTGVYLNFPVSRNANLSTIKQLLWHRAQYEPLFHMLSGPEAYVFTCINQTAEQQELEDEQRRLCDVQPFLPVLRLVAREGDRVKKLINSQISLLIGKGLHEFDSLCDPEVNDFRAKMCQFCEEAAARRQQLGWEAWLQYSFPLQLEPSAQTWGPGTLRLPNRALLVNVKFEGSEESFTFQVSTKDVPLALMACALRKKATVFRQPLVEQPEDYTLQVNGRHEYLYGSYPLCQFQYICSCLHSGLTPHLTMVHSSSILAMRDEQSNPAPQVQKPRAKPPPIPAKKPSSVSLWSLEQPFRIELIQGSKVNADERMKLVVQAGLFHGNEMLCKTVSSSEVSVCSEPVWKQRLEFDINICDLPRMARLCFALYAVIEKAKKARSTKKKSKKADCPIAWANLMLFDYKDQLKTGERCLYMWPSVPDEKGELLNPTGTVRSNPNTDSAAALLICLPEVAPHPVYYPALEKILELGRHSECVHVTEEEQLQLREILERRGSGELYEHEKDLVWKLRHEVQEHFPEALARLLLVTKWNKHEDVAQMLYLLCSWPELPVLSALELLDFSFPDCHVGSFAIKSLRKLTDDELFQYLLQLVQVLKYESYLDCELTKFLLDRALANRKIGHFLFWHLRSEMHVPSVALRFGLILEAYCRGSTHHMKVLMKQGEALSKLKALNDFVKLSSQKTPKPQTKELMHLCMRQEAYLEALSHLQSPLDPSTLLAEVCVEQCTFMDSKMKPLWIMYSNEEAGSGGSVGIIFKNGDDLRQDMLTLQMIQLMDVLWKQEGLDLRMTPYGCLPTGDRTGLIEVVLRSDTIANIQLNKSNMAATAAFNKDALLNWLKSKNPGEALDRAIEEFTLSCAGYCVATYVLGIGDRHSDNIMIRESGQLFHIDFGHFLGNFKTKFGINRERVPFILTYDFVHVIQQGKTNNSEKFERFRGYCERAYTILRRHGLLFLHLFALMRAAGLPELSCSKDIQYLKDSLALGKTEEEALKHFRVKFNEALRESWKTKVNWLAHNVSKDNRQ

[9] = biological target: T1, Phosphatidylinositol 4,5-bisphosphate 3-kinase catalytic subunit delta isoform (Homo sapiens); details: at 1 µM
[10] = biological target: Phosphatidylinositol 4-kinase beta (Homo sapiens) (UniProt Q9UBF8); details: at 0.1 µM
[11] = biological target: Phosphatidylinositol 4-kinase beta (Homo sapiens) (UniProt Q9UBF8); details: at 1 µM
[12] = biological target: Sphingosine kinase 1 (Homo sapiens) (UniProt Q9NYA1); details: at 0.1 µM;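 note: mean percent inhibition of SPHK1 activity, measured within the GSK PKIS screening panel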
[13] = biological target: Mitogen-activated protein kinase 14 (Homo sapiens) (UniProt Q16539); details: at 0.1 µM
[14] = biological target: Mitogen-activated protein kinase 14 (Homo sapiens) (UniProt Q16539); details: at 1 µM
[15] = biological target: Mitogen-activated protein kinase 11 (Homo sapiens) (UniProt Q15759); details: at 0.1 µM
[16] = biological target: Mitogen-activated protein kinase 11 (Homo sapiens) (UniProt Q15759); details: at 1 µM
[17] = biological target: T2, Mitogen-activated protein kinase 13 (Homo sapiens) (UniProt O15264); details: at 0.1 µM
T2 sequence (whole entry): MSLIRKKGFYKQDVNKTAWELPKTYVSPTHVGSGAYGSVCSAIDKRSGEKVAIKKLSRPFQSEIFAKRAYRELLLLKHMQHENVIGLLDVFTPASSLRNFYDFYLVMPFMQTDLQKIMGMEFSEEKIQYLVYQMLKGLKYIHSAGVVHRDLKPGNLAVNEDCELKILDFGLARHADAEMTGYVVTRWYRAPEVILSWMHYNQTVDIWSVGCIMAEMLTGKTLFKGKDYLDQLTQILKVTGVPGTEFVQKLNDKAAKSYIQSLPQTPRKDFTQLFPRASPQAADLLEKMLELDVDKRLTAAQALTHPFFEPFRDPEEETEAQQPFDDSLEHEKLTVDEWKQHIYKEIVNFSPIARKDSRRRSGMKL

[18] = biological target: T2, Mitogen-activated protein kinase 13 (Homo sapiens); details: at 1 µM
[19] = biological target: T3, Mitogen-activated protein kinase 12 (Homo sapiens) (UniProt P53778); details: at 0.1 µM
T3 sequence (whole entry): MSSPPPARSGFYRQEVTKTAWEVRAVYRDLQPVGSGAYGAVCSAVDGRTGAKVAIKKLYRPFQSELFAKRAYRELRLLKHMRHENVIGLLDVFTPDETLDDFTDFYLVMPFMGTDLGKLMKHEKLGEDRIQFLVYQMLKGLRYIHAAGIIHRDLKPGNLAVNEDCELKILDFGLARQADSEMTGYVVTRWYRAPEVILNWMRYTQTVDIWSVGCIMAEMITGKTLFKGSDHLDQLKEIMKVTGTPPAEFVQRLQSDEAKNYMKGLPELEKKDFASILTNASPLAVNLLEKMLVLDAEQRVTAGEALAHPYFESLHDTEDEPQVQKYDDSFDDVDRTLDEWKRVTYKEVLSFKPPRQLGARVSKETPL

[20] = biological target: T3, Mitogen-activated protein kinase 12 (Homo sapiens); details: at 1 µM

Chain of Mitogen-activated protein kinase 3 (Homo sapiens) (P27361 whole entry): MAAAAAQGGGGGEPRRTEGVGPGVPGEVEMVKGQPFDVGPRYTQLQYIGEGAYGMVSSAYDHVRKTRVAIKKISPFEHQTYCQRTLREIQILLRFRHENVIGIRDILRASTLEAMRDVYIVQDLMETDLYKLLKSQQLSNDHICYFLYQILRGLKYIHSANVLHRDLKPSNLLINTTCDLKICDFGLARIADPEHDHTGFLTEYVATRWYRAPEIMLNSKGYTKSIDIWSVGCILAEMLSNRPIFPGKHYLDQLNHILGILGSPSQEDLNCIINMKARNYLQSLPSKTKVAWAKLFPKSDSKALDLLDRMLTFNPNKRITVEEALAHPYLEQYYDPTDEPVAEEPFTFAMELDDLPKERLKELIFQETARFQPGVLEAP
Chain of SRSF protein kinase 1 (Homo sapiens) (Q96SB4 whole entry, canonical isoform): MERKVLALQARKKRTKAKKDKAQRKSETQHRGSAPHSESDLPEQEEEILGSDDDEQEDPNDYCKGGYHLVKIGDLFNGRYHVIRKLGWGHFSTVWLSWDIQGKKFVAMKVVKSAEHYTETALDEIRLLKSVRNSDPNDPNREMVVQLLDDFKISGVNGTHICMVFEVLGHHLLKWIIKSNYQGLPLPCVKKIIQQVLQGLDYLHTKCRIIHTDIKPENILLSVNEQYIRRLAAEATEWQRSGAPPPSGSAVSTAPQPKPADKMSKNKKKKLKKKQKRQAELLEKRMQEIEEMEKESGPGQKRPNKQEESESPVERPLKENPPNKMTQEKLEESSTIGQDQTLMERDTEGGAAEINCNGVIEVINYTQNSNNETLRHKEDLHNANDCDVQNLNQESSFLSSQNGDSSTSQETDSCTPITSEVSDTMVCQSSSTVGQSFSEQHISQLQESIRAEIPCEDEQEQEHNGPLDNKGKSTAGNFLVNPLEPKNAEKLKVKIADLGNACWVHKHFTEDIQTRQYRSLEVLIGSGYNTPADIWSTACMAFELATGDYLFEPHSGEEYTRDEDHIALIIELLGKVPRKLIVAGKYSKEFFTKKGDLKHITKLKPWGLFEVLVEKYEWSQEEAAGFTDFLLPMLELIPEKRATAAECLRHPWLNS
Chain of SRSF protein kinase 3 (Homo sapiens) (Q9UPE1 whole entry): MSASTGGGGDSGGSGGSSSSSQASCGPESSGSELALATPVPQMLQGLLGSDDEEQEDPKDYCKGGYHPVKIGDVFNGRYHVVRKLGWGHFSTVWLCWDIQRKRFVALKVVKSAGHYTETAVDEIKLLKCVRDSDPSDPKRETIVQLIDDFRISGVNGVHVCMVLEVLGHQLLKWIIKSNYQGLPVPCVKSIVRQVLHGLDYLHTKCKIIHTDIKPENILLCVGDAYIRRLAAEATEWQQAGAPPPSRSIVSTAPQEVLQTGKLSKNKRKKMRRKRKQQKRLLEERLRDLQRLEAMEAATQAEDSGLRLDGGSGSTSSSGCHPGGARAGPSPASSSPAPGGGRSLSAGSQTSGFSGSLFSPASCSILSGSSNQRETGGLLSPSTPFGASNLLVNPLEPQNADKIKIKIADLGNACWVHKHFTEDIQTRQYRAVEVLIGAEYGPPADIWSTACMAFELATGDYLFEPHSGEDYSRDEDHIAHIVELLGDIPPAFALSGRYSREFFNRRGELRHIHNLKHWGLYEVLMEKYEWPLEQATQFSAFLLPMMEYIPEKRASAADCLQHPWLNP
Chain of Mitogen-activated protein kinase 14 (Homo sapiens) (Q16539 whole entry): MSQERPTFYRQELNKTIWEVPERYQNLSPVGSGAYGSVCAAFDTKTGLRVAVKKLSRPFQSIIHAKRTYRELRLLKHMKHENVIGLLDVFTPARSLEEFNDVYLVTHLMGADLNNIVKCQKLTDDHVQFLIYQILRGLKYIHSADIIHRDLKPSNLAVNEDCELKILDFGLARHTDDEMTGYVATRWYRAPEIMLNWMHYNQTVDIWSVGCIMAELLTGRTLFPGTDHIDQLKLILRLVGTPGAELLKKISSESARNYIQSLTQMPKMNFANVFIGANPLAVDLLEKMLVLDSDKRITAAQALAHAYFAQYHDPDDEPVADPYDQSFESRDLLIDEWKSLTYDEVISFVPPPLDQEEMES
Chain of Sphingosine kinase 1 (Homo sapiens) (Q9NYA1 whole entry): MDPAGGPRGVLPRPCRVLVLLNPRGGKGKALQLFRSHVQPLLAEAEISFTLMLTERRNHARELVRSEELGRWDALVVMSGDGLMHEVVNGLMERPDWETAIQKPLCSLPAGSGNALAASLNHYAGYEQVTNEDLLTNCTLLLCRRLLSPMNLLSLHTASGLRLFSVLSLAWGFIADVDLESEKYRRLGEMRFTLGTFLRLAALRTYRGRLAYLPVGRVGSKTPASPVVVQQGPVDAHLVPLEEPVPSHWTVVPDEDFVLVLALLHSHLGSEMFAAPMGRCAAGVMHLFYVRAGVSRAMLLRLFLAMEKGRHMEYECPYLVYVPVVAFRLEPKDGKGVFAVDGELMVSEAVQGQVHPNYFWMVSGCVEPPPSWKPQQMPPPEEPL
Chain of Mitogen-activated protein kinase 11 (Homo sapiens) (Q15759 whole entry): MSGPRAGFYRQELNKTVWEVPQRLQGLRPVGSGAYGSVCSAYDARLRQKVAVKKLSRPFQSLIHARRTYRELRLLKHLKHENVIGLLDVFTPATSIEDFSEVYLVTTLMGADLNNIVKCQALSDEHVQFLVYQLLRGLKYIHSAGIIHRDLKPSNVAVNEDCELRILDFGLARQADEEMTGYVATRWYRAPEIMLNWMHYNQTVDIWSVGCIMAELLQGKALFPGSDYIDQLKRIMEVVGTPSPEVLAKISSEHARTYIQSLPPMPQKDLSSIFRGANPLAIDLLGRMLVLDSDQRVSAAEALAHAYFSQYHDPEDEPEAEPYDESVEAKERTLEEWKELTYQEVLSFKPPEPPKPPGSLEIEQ
Chain of Phosphatidylinositol 4-kinase beta (Homo sapiens) (Q9UBF8 2-816 limits assumed): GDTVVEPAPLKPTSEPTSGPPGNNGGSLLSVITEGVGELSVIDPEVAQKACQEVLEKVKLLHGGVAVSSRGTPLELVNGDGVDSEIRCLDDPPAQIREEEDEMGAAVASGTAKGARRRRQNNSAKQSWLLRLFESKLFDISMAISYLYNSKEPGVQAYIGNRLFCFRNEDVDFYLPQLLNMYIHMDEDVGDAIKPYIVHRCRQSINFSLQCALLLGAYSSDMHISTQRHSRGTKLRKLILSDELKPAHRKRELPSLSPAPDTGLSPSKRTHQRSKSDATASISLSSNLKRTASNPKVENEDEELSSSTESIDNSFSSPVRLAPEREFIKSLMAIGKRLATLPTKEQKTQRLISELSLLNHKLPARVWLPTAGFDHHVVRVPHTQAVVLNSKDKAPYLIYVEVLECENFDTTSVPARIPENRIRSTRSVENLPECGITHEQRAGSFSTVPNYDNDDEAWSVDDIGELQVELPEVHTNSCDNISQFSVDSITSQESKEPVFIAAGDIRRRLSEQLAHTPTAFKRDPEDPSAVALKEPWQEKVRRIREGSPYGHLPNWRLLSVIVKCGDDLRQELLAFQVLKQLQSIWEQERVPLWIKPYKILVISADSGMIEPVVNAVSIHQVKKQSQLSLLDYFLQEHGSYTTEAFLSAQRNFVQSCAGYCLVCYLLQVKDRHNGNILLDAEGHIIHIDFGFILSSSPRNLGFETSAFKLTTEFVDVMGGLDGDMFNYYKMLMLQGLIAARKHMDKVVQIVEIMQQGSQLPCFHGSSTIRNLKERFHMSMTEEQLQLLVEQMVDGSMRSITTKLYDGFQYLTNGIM
Chain of Phosphatidylinositol 4,5-bisphosphate 3-kinase catalytic subunit alpha isoform (Homo sapiens) (P42336 whole entry, canonical isoform): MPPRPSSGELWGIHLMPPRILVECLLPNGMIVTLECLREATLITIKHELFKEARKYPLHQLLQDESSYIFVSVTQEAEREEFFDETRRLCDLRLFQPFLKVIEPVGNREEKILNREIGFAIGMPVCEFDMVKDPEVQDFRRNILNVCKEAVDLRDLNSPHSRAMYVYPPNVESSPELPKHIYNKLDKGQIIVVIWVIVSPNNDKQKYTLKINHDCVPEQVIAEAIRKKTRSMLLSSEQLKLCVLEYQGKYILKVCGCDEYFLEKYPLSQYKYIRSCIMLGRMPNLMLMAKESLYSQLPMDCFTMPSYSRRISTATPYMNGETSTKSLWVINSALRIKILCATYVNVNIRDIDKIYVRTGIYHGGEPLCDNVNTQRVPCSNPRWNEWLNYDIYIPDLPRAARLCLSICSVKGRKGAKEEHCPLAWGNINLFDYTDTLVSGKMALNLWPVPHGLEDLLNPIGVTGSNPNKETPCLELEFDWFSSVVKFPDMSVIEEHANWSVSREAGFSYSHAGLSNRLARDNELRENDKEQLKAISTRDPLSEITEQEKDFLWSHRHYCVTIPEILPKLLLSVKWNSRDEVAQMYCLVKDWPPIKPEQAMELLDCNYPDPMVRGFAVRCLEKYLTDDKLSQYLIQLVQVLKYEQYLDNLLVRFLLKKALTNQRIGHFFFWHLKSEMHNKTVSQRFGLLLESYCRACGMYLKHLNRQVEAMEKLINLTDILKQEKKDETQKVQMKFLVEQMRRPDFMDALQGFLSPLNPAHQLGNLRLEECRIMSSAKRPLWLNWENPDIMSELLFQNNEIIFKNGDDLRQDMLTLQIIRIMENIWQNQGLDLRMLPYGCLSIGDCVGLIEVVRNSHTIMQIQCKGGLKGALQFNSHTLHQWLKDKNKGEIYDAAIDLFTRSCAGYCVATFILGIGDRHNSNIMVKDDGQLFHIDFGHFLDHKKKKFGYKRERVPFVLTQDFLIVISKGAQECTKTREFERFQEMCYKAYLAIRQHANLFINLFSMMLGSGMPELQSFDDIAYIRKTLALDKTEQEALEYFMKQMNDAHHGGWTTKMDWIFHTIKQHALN

| Structure (SMILES) | inhibition [1] | inhibition [2] | inhibition [3] | inhibition [4] | inhibition [5] | inhibition [6] | inhibition [7] | inhibition [8] | inhibition [9] | inhibition [10] | inhibition [11] | inhibition [12] | inhibition [13] | inhibition [14] | inhibition [15] | inhibition [16] | inhibition [17] | inhibition [18] | inhibition [19] | inhibition [20] |
| --- | --- | --- | --- | --- | --- | --- | --- | --- | --- | --- | --- | --- | --- | --- | --- | --- | --- | --- | --- | --- |
| N#Cc1ccc(Oc2nccc(-c3c(-c4ccc(F)cc4)ncn3C3CCNCC3)n2)cc1 | 6.42% | -1.55% | -0.03% | -3.52% | -3.38% | 5.16% | 19.6% | 2.8% | 17.6% | 1.26% | 1.85% | 0.59% |  |  |  |  |  |  |  |  |
| Fc1ccc(-c2nc3n(c2-c2ccncc2)CCS3)cc1 | 4.33% | -1.07% | -0.89% | -1.99% | -4.38% | 3.77% | 4.45% | 3.17% | 4.9% | -3.93% | 0.29% | -3.68% | 19.8% | 67.4% | 8.81% | 13.1% | 1.46% | 5.36% | 1.62% | 3.41% |
| Fc1ccc(-c2ncn(C3CCNCC3)c2-c2ccnc(Oc3ccc4c(c3)OCO4)n2)cc1 | 10.1% | 1.72% | 6.43% | -1.04% | 0.51% | 4.23% | 4.92% | 0.82% | 3.24% | 2.26% | 4.42% | 1.03% |  |  |  |  |  |  |  |  |
| COc1cc(Nc2ncc3c(C)nc(-c4cccc(Oc5ccccc5)c4)n3n2)cc(OC)c1OC | 5.07% | 0.17% | 1.56% | -2.01% | -3.6% | 0.78% | 1.96% | 0.25% | 2.99% | 2.58% | 2.46% | -1.6% | 0.66% | 4.12% | 0.51% | 4.42% | 0.98% | 2.5% | 0.18% | 0.85% |
| NC(=O)Cc1ccccc1Oc1nccc(-c2c(-c3ccc(F)cc3)ncn2C2CCNCC2)n1 | 2.24% | -0.6% | 0.09% | -2.64% | -4.17% | 1.29% | 3.49% | 2.67% | 2.58% | -0.45% | 3.25% | -2.17% |  |  |  |  |  |  |  |  |
| Cc1ccc(NC(=O)c2ccoc2)cc1-c1ccc(C(=O)NCC2CC2)cc1 | 2.32% | -2.54% | -1.92% | -1.34% | -0.85% | 2.81% | 3.57% | 1.77% | 2.51% | 1.89% | -1.62% | 0% |  |  | 27.8% | 61.2% | 2.82% | 0.81% | 2.37% | 1.97% |
| O=C(NCC1CC1)c1ccc(-c2cccc(C(=O)NC3CC3)c2)cc1 | 0.8% | 1.6% | 1.04% | -1.5% | -3.41% | 1.61% | 1.53% | 1.94% | 2.38% | -4.62% | -1.95% | 0.53% | 1.13% | 13.9% | 2.37% | 7.97% | 1.41% | 3.97% | 4.08% | 1.8% |
| NS(=O)(=O)c1ccc(N/N=C2\C(=O)Nc3ccc(C(=O)NCCCn4ccnc4)cc32)cc1 | 15.9% | -1.4% | 0.48% | -0.49% | 2.62% | 3.67% | 4.54% | 0.52% | 2.39% |  | -5.49% | 14.8% | 1.52% | 7.84% | 5.07% | 9.47% | 1.23% | 6.17% | 2.29% | 2.75% |
